37 compounds from PubChem BioAssay (NCI) can be followed below.

About 83,000 compounds went through this panel and 20% of them were active in at least one assay; those are over-represented in the sample as a whole.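 Compound tested at a single concentration for 48 hours in 96-well plates; a percent growth value below 10 was scored as active.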 Calls of active or inactive are those of the source.

This experiment relates to HL-60(TB) leukemia. Kind of experiment: NCI-60 one-dose screen, 48 h (100 = growth as untreated, 0 = no growth, -100 = all killed). The note with it: 10 µM unless noted.
On to `Cc1ccc(Cl)cc1NC(=O)CCl`, for which the growth is 33% (inactive).
Turning to `NNC(=O)CNc1ccc2ccccc2c1`, the growth is 84.8% (inactive).
`Cc1nc2ccccc2c(/C=C/c2ccccc2)c1C(=O)/C=C/c1ccc(Cl)cc1`: the growth was 1.63% (active).
`CC(C)C(C(=O)NCCN1CCOCC1)N1C(=O)/C(=C/c2ccc(Br)cc2)SC1=S` (configuration not stated): the growth is 101% (inactive).
As to `CCOC(=O)C1(CC(C)C)CCOC1=O` (configuration not stated), the growth is 96.9% (inactive).
In the case of `NC(N)=N/N=C/c1cccc(Br)c1` it was 95.3% (inactive); in that of `O=C(Nc1ccccc1O)c1ccc(Oc2cccc(C(=O)Nc3ccccc3O)c2)cc1`, -40.4% (active).
Then `O=C1CCC/C=C\C[C@H]2C=CC(=O)/C2=C/C[C@H](C/C=C\CC(F)(F)F)O1`, with -16.6% (active).
Regarding `CCCCC#Cc1c(I)n(C2OC(CO[Si](C)(C)C(C)(C)C)C3OC(C)(C)OC32)c(=O)[nH]c1=O` (configuration not stated), the growth was -29.4% (active).
On to `Nc1nc(C(=O)N/N=C/c2ccc(F)cc2)nn1-c1ccc(S(N)(=O)=O)cc1`, for which the growth is 99.5% (inactive).
In the case of `Cc1ccc(-c2csc(N(C(=O)N3CCN(c4cc5c(cc4F)c(=O)c(C(=O)O)cn5C4CC4)CC3)c3ccccc3)n2)cc1` it was 1.91% (active).
In the case of `O=C1/C(=C/c2ccccc2)CN(C(=O)C(Cl)Cl)C/C1=C\c1ccccc1`, the growth is -15.3% (active).
For the compound `O=C(Nc1ccc(Oc2ccc(F)cc2)c(Cl)c1)c1cnccn1`, the growth is 21.4% (inactive).
As for `CCN(CC)CCCCCCCNc1c2ccc(Cl)cc2nc2ccc(OC)cc12`, the growth is -46.9% (active).
Then `CN(C)CCC=C1c2ccccc2C(C)(C)c2ccccc21`, with 85.5% (inactive).
Then `CC(CN(C)C)Oc1ccccc1NC1=C(Cl)C(=O)C(Nc2ccccc2OC(C)CN(C)C)=C(Cl)C1=O` (configuration not stated), with -41.8% (active); and `NS(=O)(=O)c1ccc(CN2C(=O)c3cccc4cccc(c34)C2=O)cc1`, with 98.6% (inactive); and `O=C(NN1C(=O)CSC1c1cccc([N+](=O)[O-])c1)c1ccc(NC(=O)c2ccccn2)cc1` (configuration not stated), with 67.6% (inactive).
Then `S=C1CCCC(=S)N1`, with 101% (inactive); and `Cc1ccc(N(CSc2ccc(Cl)cc2)CSc2ccc(Cl)cc2)cc1`, with -46.7% (active); and `COc1ccc2c(c1)[nH]c(=O)c1c3cc(C)c(C)cc3cn21`, with -14.8% (active).
`O=c1[nH]c(=O)n(C2C[C@@H](O)[C@@H](CO)O2)cc1F` (some centres not stated): the growth is 27.1% (inactive).
Then `C[C@H]1[C@H](C)CC[C@]2(C(=O)N3CCN(C)CC3)CC[C@]3(C)C(=CC[C@@H]4[C@@]5(C)C/C(=C/c6ccco6)C(=O)C(C)(C)[C@@H]5CC[C@]43C)[C@H]12`, with -39.1% [100 µM] (active); and `O=C(Nc1cccnc1Nc1ccc(Cl)cc1)c1cn(Cc2ccc(F)cc2)nn1`, with 109% (inactive).
In the case of `O=C1Nc2c(ccc(Cl)c2Cl)/C1=C/c1ccc([N+](=O)[O-])cc1` it was 74.1% (inactive); in that of `NC(=O)OCCO`, 106% (inactive).
In the case of `NN1CCOC(c2ccccc2)C1` (configuration not stated) it was -22.4% (active).
Turning to `COc1cc(C2CC(c3ccc(C)cc3)=NN2C(C)=O)ccc1Oc1ccnc2cc(Cl)ccc12` (configuration not stated), the growth is 100% (inactive).
In the case of `C=CCOc1ccc2c(c1)CC[C@@H]1[C@@H]2CC[C@@]2(C)[C@H]1CC[C@]2(C)O`, the growth is 74.6% (inactive).
For the compound `O=C(NNC(=O)N1c2ccccc2C=Cc2ccccc21)c1ccc2ccccc2c1`, the growth was 90% (inactive).
Then `COC(=O)C(N)CSC(c1ccccc1)(c1ccccc1)c1ccccc1` (configuration not stated), with -28.7% (active).
In the case of `Cc1cc(C(=O)O)c(C)n1-c1cccc(C(=O)O)c1` it was 56.2% (inactive).
Then `CC1SC(c2c(Cl)cccc2Cl)N(NC(=O)c2[nH]c3ccc(F)cc3c2-c2ccccc2)C1=O` (configuration not stated), with 103% (inactive); and `CC(C)(O)CC(=O)NCCn1ccc2ncnc(Nc3ccc(Oc4cccc(C(F)(F)F)c4)c(Cl)c3)c21`, with 2.51% (active).
For `CC(C)=CCC/C(C)=C/CC/C(C)=C/CC/C=C(\C)CC/C=C(\C)CCC(=O)Nc1ccn(C2OC(CO)C(O)C2(F)F)c(=O)n1` (configuration not stated), the growth is -21.3% (active).
In the case of `C=C(C)[C@@H]1CC[C@]2(C(=O)O)CC[C@]3(C)[C@H](CC[C@@H]4[C@@]5(C)C[C@@H](CC#Cc6ccc(C(C)=O)s6)[C@H](O)C(C)(C)[C@@H]5CC[C@]43C)[C@@H]12` it was 54% (inactive); in that of `C=C1C(=O)O[C@H]2[C@H]1CC/C(COC(=O)/C=C/C(=O)OC/C1=C/CC[C@@]3(C)O[C@H]3[C@H]3OC(=O)C(=C)[C@@H]3CC1)=C\CC[C@@]1(C)O[C@@H]21`, -23.6% (active).
